Results taken from PubChem BioAssay (Tox21).
Records with an inconclusive call do not appear. Activity calls are given as the source filed them. Unless noted, the call rests on the fitted dose curve; in most records, active means well fitted curve in the direction sought with a large enough effect in the repeat runs; inconclusive means weak or mixed curves; inactive means no such curve, though single readings can be large; an effect the other way counts as inactive or inconclusive.

Key:
[1] = qHTS RealTime-Glo MT Cell Viability Assay in HEK293 cells - 0 hour (AID 1224880); further: top concentration of the series differs between compounds; nearly all actives have a fitted effect of over 45% in size
Method in brief: (§1)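 Luminescence readout at each listed time point; HEK293, 600 cells/well, RealTime-Glo MT reagent added with cells; compounds pinned (23 nL in DMSO) after 5 h at 37 C; continuous culture at 37 C.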

[2] = A CellTox Green Cytotoxicity Assay to monitor cytotoxicity in HEK293 cells - 32 hour (AID 1224881); further: nearly all actives have a fitted effect of over 40% in size
Method in brief: (§2)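 Read-out: fluorescence of a cell-impermeant cyanine dye staining DNA of dead cells, proportional to cytotoxicity. HEK293, 600 cells/well with reagent, compound (23 nL DMSO) added after 5 h; reads at 0, 8, 16, 24, 32, 40 h.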

[3] = A CellTox Green Cytotoxicity Assay to monitor cytotoxicity in HepG2 cells - 0 hour (AID 1224882); further: nearly all actives have a fitted effect of over 35% in size
Method in brief: (§3)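 HepG2, 600 cells/well premixed w/ CellTox Green; 5 h settle, 37 C/5% CO2; pintool cpd add (DMSO); 37 C, 40 h; fluorescence read at 0, 8, 16, 24, 32, 40 h.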

[4] = A CellTox Green Cytotoxicity Assay to monitor cytotoxicity in HepG2 cells - 32 hour (AID 1224883); further: nearly all actives have a fitted effect of over 50% in size
Method in brief: as §3

[5] = A CellTox Green Cytotoxicity Assay to monitor cytotoxicity in HEK293 cells - 8 hour (AID 1224884); further: nearly all actives have a fitted effect of over 35% in size
Method in brief: as §2

[6] = qHTS RealTime-Glo MT Cell Viability Assay in HepG2 cells - 16 hour (AID 1224885); further: nearly all actives have a fitted effect of over 50% in size
Method in brief: (§4)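 Viability was tracked continuously by NanoLuc luminescence from prosubstrate reduced by living HepG2 cells, at successive time points over 40 h of compound exposure. Cells with reagent were preincubated 5 h at 37 °C before compound addition.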

[7] = qHTS RealTime-Glo MT Cell Viability Assay in HEK293 cells - 24 hour (AID 1224886); further: top concentration of the series differs between compounds; nearly all actives have a fitted effect of over 50% in size
Method in brief: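 Viability tracked continuously by luminescence as live cells reduce a prosubstrate for NanoLuc; HEK293 cells preincubated 5 h, compound-treated at 37 C, and read at 0, 8, 16, 24, 32 and 40 h.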

[8] = qHTS RealTime-Glo MT Cell Viability Assay in HEK293 cells - 8 hour (AID 1224887); further: top concentration of the series differs between compounds; nearly all actives have a fitted effect of over 50% in size
Method in brief: as §1

[9] = A CellTox Green Cytotoxicity Assay to monitor cytotoxicity in HEK293 cells - 16 hour (AID 1224888); further: nearly all actives have a fitted effect of over 35% in size
Method in brief: as §2

[10] = qHTS RealTime-Glo MT Cell Viability Assay in HepG2 cells - 0 hour (AID 1224889); further: nearly all actives have a fitted effect of over 50% in size
Method in brief: as §4

[11] = A CellTox Green Cytotoxicity Assay to monitor cytotoxicity in HepG2 cells - 8 hour (AID 1224890); further: nearly all actives have a fitted effect of over 45% in size
Method in brief: as §3

[12] = qHTS assay to identify small molecule antagonists of the estrogen receptor alpha (ER-alpha) signaling pathway using the BG1 cell line in the presence of 0.1 nM 17-beta-estradiol - cell viability counter screen (AID 1259241); further: nearly all actives have a fitted effect of over 40% in size
Method in brief: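 VM7Luc4E2 cells (endogenous full-length ER-alpha, 4xERE-luciferase), cultured 5 days in charcoal-stripped serum, exposed to compounds with 0.1 nM 17beta-estradiol (final) for 22 hr at 37C. Viability read in same wells as live-cell protease fluorescence after 30 min.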

[13] = qHTS assay to identify small molecule antagonists of the androgen receptor (AR) signaling pathway using the MDA cell line in the presence of 0.5 nM R1881 - cell viability counter screen (AID 1259242); further: nearly all actives have a fitted effect of over 45% in size
Method in brief: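 Live-cell protease fluorescence, CellTiter-Fluor, 30 min at 37C. Cells: MDA-kb2, 3,000/well, preincubated 5 hr. Compounds plus 0.5 nM R1881 final, 16 hr, 37C, 0% CO2.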

[14] = molecular target: Androgen receptor (Homo sapiens) (UniProt P10275); test: qHTS assay to identify small molecule antagonists of the androgen receptor (AR) signaling pathway using the MDA cell line in the presence of 0.5 nM R1881 (AID 1259243); further: nearly all actives have a fitted effect of over 50% in size
Method in brief: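 MDA-kb2, MMTV-luc (AR/GR elements); 3,000 cells/well; cpd + 0.5 nM R1881 final; 16 hr 37C, 0% CO2; ONE-Glo 30 min RT; luminescence.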

[15] = qHTS assay to identify small molecule phospholipidosis (PLD) inducers (AID 1259344; active means well fitted curve in the direction sought with a large enough effect; an effect the other way counts as inactive or inconclusive)
Method in brief: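 After 4 h attachment on collagen I, HepG2 cells were dosed with compound alongside LipidTOX Red, kept 24 h at 37 C, fixed, and imaged for lamellar phospholipid pits.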

[16] = qHTS assay to identify small molecule HDAC inhibitors (AID 1259364);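 further: wild-type HCT-116 cells with endogenous class I/II HDAC activity; top concentration of the series differs between compounds; nearly all actives have a fitted effect of over 45% in size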
Method in brief: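 HCT-116 (wild type), 1,500 cells/well, overnight; compound 2 hr 37C 5% CO2; HDAC-Glo I/II reagent 30 min RT; luminescence readout.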

[17] = qHTS assay to identify small molecule HDAC inhibitors - cell viability counter screen (AID 1259365)
Method in brief: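 Wild-type HCT-116 cells, 1,500/well, cultured overnight, then compound-treated 2 h at 37 C. Viability measured as ATP luminescence with CellTiter-Glo after 30 min at room temperature.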

[18] = qHTS assay to identify small molecule agonists of the sonic hedgehog signaling (Shh) pathway - cell viability counter screen (AID 1259366); further: nearly all actives have a fitted effect of over 50% in size
Method in brief: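 NIH/3T3-derived Gli1-Luc reporter cells, 2,000 per well, received compound after 4 h and were treated about 23 h at 37C. Viability measured in the same wells by CellTiter-Fluor fluorescence after 1 h.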

[19] = qHTS assay to identify small molecule antagonists of the sonic hedgehog signaling (Shh) pathway - cell viability counter screen (AID 1259367); further: nearly all actives have a fitted effect of over 55% in size
Method in brief: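 Conditioned medium drove Shh signaling in 3T3 Gli1-Luc cells exposed to compounds at 37C and 5% CO2. Viability was determined from CellTiter-Fluor fluorescence, with reagent incubated 1 hr after 23 hr of treatment.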

[20] = molecular target: Estrogen receptor (Homo sapiens) (UniProt P03372); test: qHTS assay to identify small molecule antagonists of the estrogen receptor alpha (ER-alpha) signaling pathway using the BG1 cell line in the presence of 0.1 nM 17-beta-estradiol (AID 1259244); further: nearly all actives have a fitted effect of over 50% in size
Method in brief: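 Luminescence after ONE-Glo (30 min, room temperature) measured ERE-luciferase activity in VM7Luc4E2 cells treated 22 h with compound and 0.1 nM final 17beta-estradiol as stimulator.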

Measured: Potency

Chain of Androgen receptor (Homo sapiens) (P10275 whole entry, looked up): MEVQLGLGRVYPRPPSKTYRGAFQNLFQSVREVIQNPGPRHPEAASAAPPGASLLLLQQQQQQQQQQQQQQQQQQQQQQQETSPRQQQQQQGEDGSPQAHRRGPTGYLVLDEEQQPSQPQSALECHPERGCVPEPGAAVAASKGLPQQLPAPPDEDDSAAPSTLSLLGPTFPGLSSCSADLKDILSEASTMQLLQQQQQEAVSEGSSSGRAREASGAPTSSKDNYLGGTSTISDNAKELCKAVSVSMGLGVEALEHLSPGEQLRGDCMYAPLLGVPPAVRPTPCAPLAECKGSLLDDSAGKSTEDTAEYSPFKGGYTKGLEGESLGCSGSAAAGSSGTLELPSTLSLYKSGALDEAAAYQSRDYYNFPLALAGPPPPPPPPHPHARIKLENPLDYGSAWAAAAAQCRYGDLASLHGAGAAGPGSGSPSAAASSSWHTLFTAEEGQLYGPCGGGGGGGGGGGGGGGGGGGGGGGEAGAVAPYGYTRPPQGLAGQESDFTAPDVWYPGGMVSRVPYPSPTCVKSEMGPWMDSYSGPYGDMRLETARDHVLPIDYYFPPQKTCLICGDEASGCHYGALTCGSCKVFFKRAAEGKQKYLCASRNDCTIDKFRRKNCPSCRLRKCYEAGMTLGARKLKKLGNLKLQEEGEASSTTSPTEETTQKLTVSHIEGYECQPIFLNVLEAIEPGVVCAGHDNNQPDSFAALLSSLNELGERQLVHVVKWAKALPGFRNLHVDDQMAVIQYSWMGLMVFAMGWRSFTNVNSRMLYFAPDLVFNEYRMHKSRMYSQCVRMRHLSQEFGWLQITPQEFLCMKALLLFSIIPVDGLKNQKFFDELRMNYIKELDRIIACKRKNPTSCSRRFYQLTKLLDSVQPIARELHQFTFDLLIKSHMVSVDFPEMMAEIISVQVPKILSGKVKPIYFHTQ
Chain of Estrogen receptor (Homo sapiens) (P03372 whole entry, looked up): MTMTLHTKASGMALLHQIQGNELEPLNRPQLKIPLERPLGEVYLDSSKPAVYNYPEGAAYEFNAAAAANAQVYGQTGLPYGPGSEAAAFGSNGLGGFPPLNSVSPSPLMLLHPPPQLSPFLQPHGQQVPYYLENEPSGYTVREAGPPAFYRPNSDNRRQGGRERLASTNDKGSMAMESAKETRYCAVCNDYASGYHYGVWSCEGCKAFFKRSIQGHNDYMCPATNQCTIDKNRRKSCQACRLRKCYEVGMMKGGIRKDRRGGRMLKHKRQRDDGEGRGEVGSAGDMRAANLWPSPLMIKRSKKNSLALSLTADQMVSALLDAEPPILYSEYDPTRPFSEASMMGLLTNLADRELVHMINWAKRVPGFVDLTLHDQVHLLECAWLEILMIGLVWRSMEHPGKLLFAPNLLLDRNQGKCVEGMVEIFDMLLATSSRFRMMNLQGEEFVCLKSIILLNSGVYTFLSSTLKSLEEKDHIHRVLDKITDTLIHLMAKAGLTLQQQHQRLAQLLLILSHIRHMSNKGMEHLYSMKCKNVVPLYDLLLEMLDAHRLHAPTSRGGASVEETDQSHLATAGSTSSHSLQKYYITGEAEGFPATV

CN1CCN(c2cc3c(cc2F)c(=O)c(C(=O)O)cn3-c2ccc(F)cc2)CC1
not listed: [20]
inactive: all other assays above

CC(=O)c1ccccc1O
not listed: [14] | [15]
inactive: all other assays above

CC(=O)Nc1c(I)cc(I)c(C(=O)O)c1I
not listed: [14]
inactive: all other assays above

COCCc1ccc(OCC(O)CNC(C)C)cc1 (centres undefined)
not listed: [14] | [20]
inactive: all other assays above

O=C(O)Cc1ccc(CCNS(=O)(=O)c2ccc(Cl)cc2)cc1
not listed: [14]
inactive: all other assays above

CCn1nc(C(=O)O)c(=O)c2cc3c(cc21)OCO3
inactive: all assays above

CCN(Cc1ccncc1)C(=O)C(CO)c1ccccc1 (centres undefined)
not listed: [14] | [20]
inactive: all other assays above

N[C@H]1CN(c2c(F)cc3c(=O)c(C(=O)O)cn(C4C[C@H]4F)c3c2Cl)CC12CC2 (some centres undefined)
not listed: [14]
inactive: all other assays above

Oc1ccc(C2CNCCc3c2cc(O)c(O)c3Cl)cc1 (centres undefined)
not listed: [14] | [18] | [20]
inactive: all other assays above

CN1CC(=O)NC1=N
not listed: [15] | [20]
inactive: all other assays above

FC1(F)C(F)(F)C(F)(F)C2(F)C(F)(F)C(F)(F)C(F)(F)C(F)(F)C2(F)C1(F)F (centres undefined)
not listed: [9] | [10]
inactive: all other assays above

CC/C=C\CC/C=C/CO
not listed: [8] | [14] | [15] | [20]
inactive: all other assays above

C/C=C(\C)C#N
not listed: [8] | [14] | [15] | [20]
inactive: all other assays above

CC1(C)CO[C@@H](CC(=O)O)CN1
not listed: [9] | [10] | [14] | [15]
inactive: all other assays above

CCOC(=O)c1ccc(C)cc1
not listed: [9] | [10] | [14] | [15]
inactive: all other assays above

CCOc1ccc(C(=O)OCCN(CC)CC)cc1
not listed: [7] | [15] | [20]
inactive: all other assays above
